High-throughput results from PubChem.
Rows were chosen to be rich in hits. Some 3.2% of all compounds tested hit in one or more screens of this group.
JMJD2E inh = JMJD2E (human) inhibition; B2RXH2; JMJD2E catalytic domain, FDH-coupled NADH fluorescence (FDH is formaldehyde dehydrogenase); Potency, µM (titrated, usually from 57.1 µM), for the others: at the highest dose activity change, negative = inhibition, actives largely listed as inhibitors; 1.6% of 230,000 active; AID 2147; active = well fitted inhibition curve with a large enough effect, not every such curve was filed as active; inconclusive = small, poorly fitted or top-dose-only effect, or another doubt; inactive = no such curve, though single readings can be large or run the other way;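 also: potency is read from the fitted curve at half-maximal effect; 0% = wells with enzyme and -100% = buffer wells without enzyme; nearly all actives have a fitted effect of over 50% in size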
Target sequence (B2RXH2 1-337 limits assumed): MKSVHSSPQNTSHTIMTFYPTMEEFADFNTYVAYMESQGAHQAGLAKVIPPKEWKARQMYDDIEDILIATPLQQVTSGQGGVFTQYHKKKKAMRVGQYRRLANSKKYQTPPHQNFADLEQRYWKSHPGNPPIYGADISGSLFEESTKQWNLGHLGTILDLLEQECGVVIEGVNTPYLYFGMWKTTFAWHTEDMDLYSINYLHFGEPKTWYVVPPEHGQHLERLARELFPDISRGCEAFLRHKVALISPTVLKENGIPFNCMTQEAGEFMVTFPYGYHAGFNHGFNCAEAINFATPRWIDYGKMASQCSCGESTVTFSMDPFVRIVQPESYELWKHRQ
Tau ThT inhib = tau fibrillization inhibition (ThT binding); P10636; recombinant tau K18 P301L, heparin-induced fibrillization, ThT fluorescence; Potency, µM (top dose mostly 57.4 µM), for inactives: at the highest dose activity, negative = inhibition, hits mostly inhibitors; 2.1% of 270,000 active; AID 1460; also: potency is read from the fitted curve at half-maximal effect; % is scaled to controls: 0 for no effect and ±100 for the full control effect; nearly all actives have a fitted effect of over 55% in size
Target sequence (P10636 561-689 P618L limits assumed): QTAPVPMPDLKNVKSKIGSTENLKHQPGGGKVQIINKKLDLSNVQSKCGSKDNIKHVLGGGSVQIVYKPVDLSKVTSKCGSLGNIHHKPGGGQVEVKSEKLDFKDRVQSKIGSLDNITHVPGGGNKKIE
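ThT emission at 510 nm, taken 1 hr after adding 30 uM dye, quantifies aggregates formed when 20 uM heparin acts on human tau K18 P301L for 6 hr at 37 C.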
Tau fluor cs = counter-screen for tau fibril formation inhibitors. AID 1463. tau K18 P301L (four-repeat tau fragment) Alexa594 fluorescence, heparin fibrillization. Potency, µM (doses to about 57.7 µM), for inactives: at the top dose activity change, negative = decrease. 0.93% of 280,000 active; also: potency is read from the fitted curve at half-maximal effect; % is scaled to controls: 0 for no effect and ±100 for the full control effect; nearly all actives have a fitted effect of over 55% in size
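Human K18 P301L tau (15 uM unlabeled plus 0.24 uM Alexa 594-labeled, final) in 100 mM sodium acetate pH 7 was mixed with compound and 20 uM heparin and incubated 6 hr at 37 C.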
Lamin A splicing = changes lamin A minigene splicing in HeLa cells | HeLa LMNA splicing GFP/RFP minigene ratio, 48 h | Potency, µM (series often up to 46.1 µM), without a hit: top-dose ratio change, negative = inhibition, usual class: inhibitors | 0.01% of 200,000 active | AID 1487; active = well fitted inhibition curve with a large enough effect in the signal ratio, with a control signal flat, not every such curve was filed as active; inconclusive = small, poorly fitted or top-dose-only effect, or effect the other way, or a change in a side signal; the % refers to the signal ratio; also: potency is read from the fitted curve at half-maximal effect; % is scaled to controls: 0 for no effect and ±100 for the full control effect
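S3 HeLa cells stably expressing lamin A-EGFP splicing minigene plus DsRed2, 600 cells/well, 48 h compound exposure at 37C. Laser-scanning cytometry; analysed as GFP (500-530 nm)/RFP (575-640 nm) total intensity ratio; 0.5% DMSO vehicle.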
Tau FP inhib = blocks human tau fibril formation measured by polarization. K18 P301L tau heparin fibrillization, Alexa594 FP, 6 h. 0.39% of 280,000 active. Potency, µM (doses to about 57.7 µM), inactives show at the highest dose activity, negative = inhibition, usual class: inhibitors. P10636; also: potency is read from the fitted curve at half-maximal effect; % is scaled to controls: 0 for no effect and ±100 for the full control effect; nearly all actives have a fitted effect of over 55% in size
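Compound effects on tau fibrillization are measured by Alexa 594 fluorescence polarization (ex 555, em 632 nm). K18 P301L tau is used at 15 uM with 0.24 uM labeled tracer, and 20 uM heparin induces aggregation over 6 hr at 37 C.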
CBFb-RUNX1 inh = CBF-beta/RUNX1 interaction disruption; 230,000 tested, under 10 active; Potency, µM (titrated, usually from 59.8 µM), inactives show at the top dose activity, negative = inhibition, hits mostly inhibitors; AlphaScreen CBFb-His/RUNX1-biotin binding, biochemical; Q01196+Q13951; also: % of control where 0% means no effect
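Read-out: AlphaScreen. Format: His-CBF-beta with biotinylated RUNX1 (30 nM each) preincubated 20 min, compound 15 min, Ni-chelate plus streptavidin beads 90 min; room temperature throughout.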
* marks the source's active call; other numbers are inactive results; u = inconclusive; x = not tested or not shown; [ ] = remark or other dose. Unless noted, calls follow the shape of the dose curve; as a rule, active = well fitted curve in the direction sought with a large enough effect; inconclusive = small, poorly fitted or top-dose-only effect, or another doubt; inactive = no such curve, though single readings can be large; an effect the other way counts as inactive or inconclusive.

SMILES	JMJD2E inh	Tau ThT inhib	Tau fluor cs	Lamin A splicing	Tau FP inhib	CBFb-RUNX1 inh
CCCCCCCC/C=C\CCCCCCCC(=O)OCC(CO)OC(=O)CCCCCCC/C=C\CCCCCCCC (stereo unspecified)	19%	1%	1%	x	-7%	-2%
Cc1nn2c(C)c(C(=O)NC(C)c3ccccc3)cnc2c1-c1ccc(F)cc1 (stereo unspecified)	x	-4%	-1%	12%[46 µM]	5%	x
CCOC(=O)OCC	x	x	x	x	x	1%[21.7 µM]
CCCOc1ccc(-c2nn(-c3ccccc3)cc2/C=C2\SC(N)=NC2=O)cc1	u	8%	-26%	-13%	-14%	0%
Cc1ccc(S(=O)(=O)/N=C2/C=C(C3C(=O)CC(C)(C)CC3=O)C(=O)c3ccccc32)cc1	u	8.9µM*	8.9µM*[quencher]	-9%	22µM*	-11%
O=C(Cl)COCc1ccccc1	x	x	x	x	x	2%
O=C(CSc1nnc(-c2ccccc2)o1)c1nnc(-c2ccccc2)o1	u	16µM*	u	7%	u	-20%
C#CCOCCOCCOCCNc1nc(N2CCN(C(=O)[C@H](CCCCN)n3cc(C(N)CO)nn3)CC2)nc(N2CCN(C(=O)[C@H](CCC(=O)O)n3cc(C(N)CC(C)C)nn3)CC2)n1 (stereo partly specified)	20µM*	1%	4%	x	-13%	14%
Oc1ccc(-c2csc(-c3cccnc3)n2)cc1O	14µM*	x	u	x	11%	-15%
Oc1ccc(/C=N/n2c3ccccc3c3ccccc32)cc1	-8%	35µM*	14µM*[quencher]	8%	u	-6%
COc1ccc(Nc2ccc3cc(S(=O)(=O)N4CCCC4)ccc3n2)cc1OC	x	u	11µM*[quencher]	x	11%	x
CC(=O)Nc1ccc(-n2cc3c(c2-c2ccc(C)cc2)c(=O)n(C)c(=O)n3C)cc1	x	-8%	-21%	x	-10%	x
COc1cc(OC)c(OC)cc1/C=N/NC(=O)c1ccc(=O)n(C)c1	-21%	-13%	-18%	0%	4%	-5%
Cc1ccc(N2CCN(c3ccc(NCc4nc5ccccc5n4C)cc3)CC2)cc1	u	2.5µM*	u	u	-14%	u
CCOC(=O)N1CCN([N+]([O-])=NOc2cc(O/N=[N+](\[O-])N(C)C)c([N+](=O)[O-])cc2[N+](=O)[O-])CC1	x	x	x	x	x	15%
COc1cccc(Nc2ccc3cc(S(=O)(=O)N4CCC(C)CC4)ccc3n2)c1	x	10%	5µM*[quencher]	x	u	x
COC(=O)C12CC3(CCC4C5C(C(OCc6ccccc6)C41)C52)OCCO3 (stereo unspecified)	x	-10%[11.5 µM]	-12%[11.6 µM]	x	1%[11.6 µM]	8%[13.1 µM]
Cc1ccc(/C=N/NC(=O)CNC(=O)COc2ccccc2)cc1	0%	-6%	-8%	-7%	-2%	1%
Cc1ccc(N=C2NC(=O)CS2)cc1	-1%	-4%	8%	-9%	10%	4%
O=S(=O)(c1cccc(-c2csc(N/N=C/c3ccco3)n2)c1)N1CCOCC1	-18%	14µM*	13µM*[quencher]	x	10%	-19%
Nc1cc2nn(-c3ccccc3)nc2cc1Cl	u	3.5µM*	u	u	u	9%
Cc1nc(N)sc1-c1csc(Nc2ccccn2)n1	u	13µM*	14µM*[quencher]	12%	u	u
O=C(N/N=C/c1ccc(-c2ccc(S(=O)(=O)Nc3ncccn3)cc2)o1)c1cc2ccccc2cc1O	u	14µM*	u	-4%	u	x
COc1ccc(Nc2nnc(SC(C(=O)Nc3cc(C)ccc3C)c3ccccc3)s2)cc1 (stereo unspecified)	-8%	-6%	u	-11%[46 µM]	u	-1%
COc1ccccc1NC(=O)CCNS(=O)(=O)c1ccc2c(c1)CCN2C(=O)C1CC1	x	9%	8%	u	2%	x
SMILES	JMJD2E inh	Tau ThT inhib	Tau fluor cs	Lamin A splicing	Tau FP inhib	CBFb-RUNX1 inh
CC(=O)c1cc(NC(=O)c2ccc(C)cc2)c(=O)oc1C	u	32µM*	-11%	x	u	-18%
COC(=O)c1ccc(-n2nnc(-c3nc(-c4ccccc4Cl)no3)c2C)cc1	x	-5%	11%	x	0%	x
Cc1[nH]n(-c2ncc(-c3ccccc3)s2)c(=O)c1C(c1ccc(Br)cc1)C(C#N)C#N (stereo unspecified)	-2%	8.9µM*	u	u	35µM*	1%
CC(C)c1ccc(N2C(=O)CC(Sc3ncn[nH]3)C2=O)cc1 (stereo unspecified)	1.6µM*	-16%	-9%	5%	-7%	-4%
COc1ccc(-c2cc(C(F)(F)F)n3nc(C(=O)Nc4sc5c(c4C#N)CCC(C)C5)cc3n2)cc1OC (stereo unspecified)	x	-11%	-4%	x	-1%	x
COc1ccc(NC(=O)CCc2c(C)nn(-c3ccc(N4CCCCC4)nn3)c2C)cc1Cl	x	u	-29%	u	8%	x
Cc1[nH]c2ccccc2c1SCc1ccccc1	-3%	u	18µM*[quencher]	x	-5%	-2%
CS(=O)(=O)N1CCc2cc(C(=O)NCc3ccccc3)ccc21	x	5%	1%	x	2%	x
Cn1nc(-c2ccccc2F)c2cc(C(=O)Nc3ccc4c(c3)OCCO4)sc21	-27%	u	7.9µM*[quencher]	u	u	-4%
Cc1c(NC(=O)Nc2ccccc2C(F)(F)F)sc2nc3n(c(=O)c12)CCC(C)CC3 (stereo unspecified)	x	-18%	13µM*[quencher]	x	u	x
COc1cc(NS(=O)(=O)c2ccc(Nc3nc(-c4ccccn4)cs3)cc2)nc(OC)n1	-7%	-13%	-26%	-8%[46 µM]	14%	u
Cc1cccc(-c2nn3c(=O)cc(CN4CCN(C(=O)c5ccccc5Br)CC4)nc3s2)c1	x	u	-5%	-2%[46 µM]	-4%	x
CN1CCN(NS(=O)(=O)c2cccs2)CC1	-1%	13µM*	-17%	-7%	u	-5%
CCOc1ccc(NC(=O)c2c(NCc3sccc3C)sc3c2CCCCC3)cc1	x	14µM*	u	u	u	x
CCc1ccc(NS(=O)(=O)c2ccc3[nH]c4c(c3c2)CCCCCC4)cc1	x	18%	u	u	u	x
CCOC(=O)C1CCCN(S(=O)(=O)c2ccc3c(c2)CCN3C(=O)CC)C1 (stereo unspecified)	x	-1%	-8%	x	5%	x
O=C(Nc1ccccc1)Nc1nc(-c2ccccc2)cs1	-2%	6%	-27%	x	u	0%
CCCCC1=CC2=C(c3ccco3)C(=O)C(C)(OC(=O)c3ccc(OC)cc3)C(=O)C2=CN1CCOC (stereo unspecified)	-8%[11.4 µM]	u	-5%[11.6 µM]	-7%[9.22 µM]	-4%[11.6 µM]	4%[13.1 µM]
O=C1NCCCC1C(=O)N/N=C/c1cc([N+](=O)[O-])ccc1O (stereo unspecified)	10µM*	-14%	-2%	x	4%	u
